Results as given in PMC7862700, “An all-to-all approach to the identification of sequence-specific readers for epigenetic DNA modifications on cytosine”.

How the values were obtained:
Experiment in all cases: DAPPL (digital affinity profiling via proximity ligation, sequencing); 10 mM Tris-HCl pH 7.5, 50 mM NaCl, 1 mM DTT, 4% glycerol, room temperature, 30 min; GST-TFs on glutathione beads, 16-mer random dsDNA library, 0.1% formaldehyde crosslink after washing; high values mean tight binding
Details in all cases: protein: recombinant; tags: N-terminal GST; dsDNA, one strand shown
FLI1 = molecular target: T1, FLI1 (Homo sapiens, UniProt Q01543 1-452)
T1 sequence: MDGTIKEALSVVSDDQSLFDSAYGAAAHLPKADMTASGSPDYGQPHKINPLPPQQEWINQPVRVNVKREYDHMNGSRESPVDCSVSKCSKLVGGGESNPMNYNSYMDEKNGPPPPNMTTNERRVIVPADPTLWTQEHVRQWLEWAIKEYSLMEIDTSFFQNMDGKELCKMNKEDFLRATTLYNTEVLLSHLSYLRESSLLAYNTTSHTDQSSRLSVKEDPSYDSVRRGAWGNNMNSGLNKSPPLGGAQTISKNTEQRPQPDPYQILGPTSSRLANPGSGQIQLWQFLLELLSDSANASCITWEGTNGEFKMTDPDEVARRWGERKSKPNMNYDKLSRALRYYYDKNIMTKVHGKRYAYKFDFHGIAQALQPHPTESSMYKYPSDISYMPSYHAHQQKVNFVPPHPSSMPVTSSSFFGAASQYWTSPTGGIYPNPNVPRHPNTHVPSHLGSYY
Outline: (§1)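 After expression in yeast as GST fusions, human transcription factors were bound to glutathione beads, DNA-barcoded and mixed with a tag-only sample. The pools were incubated with 200 nmole of a 16-mer random double-stranded DNA library in Tris/NaCl/DTT/glycerol buffer (30 min, room temperature), washed and crosslinked with 0.1% formaldehyde. Proximity ligation with BsaI/T4 ligase ran for 1 h at 37 °C, before PCR amplification and sequencing on an Illumina NextSeq500. Binding signal is a hexamer's read frequency for a factor divided by its frequency for the tag-only sample.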

ELK1 = molecular target: T2, ELK1 (Homo sapiens, UniProt P19419 1-428)
T2 sequence: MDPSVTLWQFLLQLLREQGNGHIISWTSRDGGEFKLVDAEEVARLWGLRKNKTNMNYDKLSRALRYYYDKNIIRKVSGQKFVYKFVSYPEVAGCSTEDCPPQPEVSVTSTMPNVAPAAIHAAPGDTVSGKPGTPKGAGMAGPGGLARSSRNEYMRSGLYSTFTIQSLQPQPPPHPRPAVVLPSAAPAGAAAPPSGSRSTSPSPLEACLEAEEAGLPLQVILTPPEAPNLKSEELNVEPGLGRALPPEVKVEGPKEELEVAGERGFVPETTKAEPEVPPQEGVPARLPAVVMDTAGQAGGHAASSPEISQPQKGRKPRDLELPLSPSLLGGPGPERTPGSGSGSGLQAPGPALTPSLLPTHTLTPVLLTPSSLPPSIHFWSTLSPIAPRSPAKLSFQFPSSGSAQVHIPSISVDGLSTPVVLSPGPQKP
Outline: as §1

GABPA = molecular target: T3, GABPA (Homo sapiens, UniProt Q06546 1-454)
T3 sequence: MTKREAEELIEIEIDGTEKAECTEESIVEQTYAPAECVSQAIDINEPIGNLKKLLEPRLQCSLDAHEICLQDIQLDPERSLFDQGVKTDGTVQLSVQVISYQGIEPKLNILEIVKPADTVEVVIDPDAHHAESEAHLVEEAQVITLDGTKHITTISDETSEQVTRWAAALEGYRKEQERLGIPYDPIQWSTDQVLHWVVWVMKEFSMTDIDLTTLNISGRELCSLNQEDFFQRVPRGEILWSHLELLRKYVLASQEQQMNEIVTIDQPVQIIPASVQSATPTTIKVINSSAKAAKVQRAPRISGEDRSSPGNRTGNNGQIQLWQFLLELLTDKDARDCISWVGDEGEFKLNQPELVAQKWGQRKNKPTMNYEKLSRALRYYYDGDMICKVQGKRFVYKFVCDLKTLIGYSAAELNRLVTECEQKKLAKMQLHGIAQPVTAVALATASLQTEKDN
Outline: as §1

ERG = molecular target: T4, ERG (Homo sapiens, UniProt P11308 1-479)
T4 sequence: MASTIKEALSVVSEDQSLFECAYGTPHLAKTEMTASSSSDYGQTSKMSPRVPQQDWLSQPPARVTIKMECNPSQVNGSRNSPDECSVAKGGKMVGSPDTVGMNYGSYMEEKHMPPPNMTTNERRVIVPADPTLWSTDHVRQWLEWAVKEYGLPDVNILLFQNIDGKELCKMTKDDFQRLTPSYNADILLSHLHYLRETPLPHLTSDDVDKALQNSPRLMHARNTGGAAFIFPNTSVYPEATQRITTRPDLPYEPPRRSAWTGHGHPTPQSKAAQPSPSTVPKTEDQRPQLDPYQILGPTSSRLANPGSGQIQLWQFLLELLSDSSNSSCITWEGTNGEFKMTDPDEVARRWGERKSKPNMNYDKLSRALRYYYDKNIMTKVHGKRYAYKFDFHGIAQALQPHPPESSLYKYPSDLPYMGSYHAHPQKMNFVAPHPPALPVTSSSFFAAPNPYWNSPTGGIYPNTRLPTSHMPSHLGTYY
Outline: as §1

ELF1 = ELF1 (Homo sapiens, UniProt P32519 1-619)
Outline: as §1

EHF = molecular target: T5, EHF (Homo sapiens, UniProt Q9NZC4 1-300)
T5 sequence: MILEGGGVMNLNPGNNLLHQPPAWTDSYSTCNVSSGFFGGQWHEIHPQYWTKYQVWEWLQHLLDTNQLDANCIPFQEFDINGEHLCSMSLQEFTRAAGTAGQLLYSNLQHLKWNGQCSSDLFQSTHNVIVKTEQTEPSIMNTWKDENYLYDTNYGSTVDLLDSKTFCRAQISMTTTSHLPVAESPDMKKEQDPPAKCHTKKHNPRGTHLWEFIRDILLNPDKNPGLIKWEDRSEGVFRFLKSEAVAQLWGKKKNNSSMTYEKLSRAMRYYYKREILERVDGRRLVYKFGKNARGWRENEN
Outline: as §1

SPI1 = SPI1 (Homo sapiens, UniProt P17947 1-270)
Outline: as §1

SPIB = SPIB (Homo sapiens, UniProt Q01892 1-262)
Outline: as §1

ELK3 = molecular target: T6, ELK3 (Homo sapiens, UniProt P41970 1-407)
T6 sequence: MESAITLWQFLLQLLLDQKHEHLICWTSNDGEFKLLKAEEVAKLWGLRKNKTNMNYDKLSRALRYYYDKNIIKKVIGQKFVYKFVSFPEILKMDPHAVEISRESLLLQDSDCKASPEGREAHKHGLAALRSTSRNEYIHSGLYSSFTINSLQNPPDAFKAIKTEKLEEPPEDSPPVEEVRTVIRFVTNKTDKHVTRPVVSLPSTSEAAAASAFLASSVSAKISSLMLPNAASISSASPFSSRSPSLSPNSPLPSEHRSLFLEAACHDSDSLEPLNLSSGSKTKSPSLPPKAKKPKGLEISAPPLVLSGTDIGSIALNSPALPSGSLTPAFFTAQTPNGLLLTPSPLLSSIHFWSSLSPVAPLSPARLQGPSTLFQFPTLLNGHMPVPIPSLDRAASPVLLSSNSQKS
Outline: as §1

Sequence of ELF1 (P32519 whole entry): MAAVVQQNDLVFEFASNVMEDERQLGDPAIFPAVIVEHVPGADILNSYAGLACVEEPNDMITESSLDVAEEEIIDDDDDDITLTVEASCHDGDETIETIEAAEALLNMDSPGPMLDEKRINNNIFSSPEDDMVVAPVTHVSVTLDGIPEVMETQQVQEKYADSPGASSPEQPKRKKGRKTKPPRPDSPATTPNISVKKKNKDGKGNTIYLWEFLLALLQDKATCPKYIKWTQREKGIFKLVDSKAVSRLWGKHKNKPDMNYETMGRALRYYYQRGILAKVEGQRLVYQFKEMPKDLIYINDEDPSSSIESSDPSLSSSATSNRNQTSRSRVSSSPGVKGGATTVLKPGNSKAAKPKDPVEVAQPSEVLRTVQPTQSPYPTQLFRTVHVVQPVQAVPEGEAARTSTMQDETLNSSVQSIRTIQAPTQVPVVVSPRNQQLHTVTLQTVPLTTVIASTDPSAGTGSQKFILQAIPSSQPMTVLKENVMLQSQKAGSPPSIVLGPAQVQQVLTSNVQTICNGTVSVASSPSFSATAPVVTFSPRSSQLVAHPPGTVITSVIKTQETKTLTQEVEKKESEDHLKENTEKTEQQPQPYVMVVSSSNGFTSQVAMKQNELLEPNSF
Sequence of SPIB (Q01892 whole entry): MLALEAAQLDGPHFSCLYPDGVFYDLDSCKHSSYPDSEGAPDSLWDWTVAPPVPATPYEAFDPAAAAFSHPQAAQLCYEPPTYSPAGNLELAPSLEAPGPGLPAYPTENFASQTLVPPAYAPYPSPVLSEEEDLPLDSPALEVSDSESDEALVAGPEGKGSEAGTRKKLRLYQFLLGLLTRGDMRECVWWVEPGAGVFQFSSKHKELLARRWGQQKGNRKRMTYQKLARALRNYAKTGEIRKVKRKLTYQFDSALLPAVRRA

ATATTG
binding signal (FLI1): 1.25 fold enrichment (6-mer frequency, TF over GST control) | binding signal (ELK1): 1.31 fold enrichment (6-mer frequency, TF over GST control) | binding signal (GABPA): 1.32 fold enrichment (6-mer frequency, TF over GST control) | binding signal (ERG): 1.25 fold enrichment (6-mer frequency, TF over GST control) | binding signal (ELF1): 1.31 fold enrichment (6-mer frequency, TF over GST control) | binding signal (EHF): 1.3 fold enrichment (6-mer frequency, TF over GST control) | binding signal (SPI1): 1.28 fold enrichment (6-mer frequency, TF over GST control) | binding signal (SPIB): 1.28 fold enrichment (6-mer frequency, TF over GST control) | binding signal (ELK3): 1.29 fold enrichment (6-mer frequency, TF over GST control)
